From PubChem BioAssay (NCATS)
Inconclusive results are not listed. Calls of active or inactive are those of the source. Calls follow the shape of the dose curve; as a rule, active = well fitted curve in the direction sought with a large enough effect; inconclusive = small, poorly fitted or top-dose-only effect, or another doubt; inactive = no such curve, though single readings can be large; an effect the other way counts as inactive or inconclusive.

What was measured:
[1] = qHTS for Inhibitors of Plasmodium falciparum (DD2) proliferation (AID 504314);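 also: parasite DNA measured by SYBR Green fluorescence after red cell lysis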
In short: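 Quantitative HTS growth inhibition: SYBR Green I binding to parasite DNA after 72 h drug exposure of infected erythrocytes (0.3% parasitemia, 2.5% hematocrit). Signals normalized per plate to inhibitor and vehicle wells.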

[2] = qHTS for Inhibitors of Plasmodium falciparum (GB4) proliferation (AID 504315); also: nearly all actives have a fitted effect of over 50% in size
In short: (§1)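 Erythrocytes infected with P. falciparum line (0.3% parasitemia, 2.5% hematocrit final) incubated with compounds 72 h at 37 °C, 5% CO2; SYBR Green lysis buffer added, fluorescence read next day. Normalized to 0.29 uM artemisinin and DMSO.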

[3] = qHTS for Inhibitors of Plasmodium falciparum (HB3) proliferation (AID 504318); also: nearly all actives have a fitted effect of over 60% in size
In short: as §1

[4] = qHTS for Inhibitors of Plasmodium falciparum (CP250) proliferation (AID 504320)
In short: as §1

Measured: Potency

COCCN1C(=O)N(C)[C@@H](c2ccccc2)C(C(C)=O)=C1C
inactive: all assays above

CC#CCN1c2ccccc2[C@]23C[C@@H](C(=O)OC)N(S(=O)(=O)c4cccs4)C2=NC(C(=O)OC)=C(C(=O)OC)[C@H]13
inactive: [1] | [2] | [4]

CC#CCN1C(=O)N[C@@H](c2ccccc2)C(C(=O)OC)=C1C
inactive: all assays above

CCN(CC)CCCN1C=C2C(=O)C(C)(OC(=O)C3CCCC3)C(=O)C(c3ccccc3)=C2C=C1CCCC(=O)OC (configuration not stated)
inactive: all assays above

COC/C=C/C1=CC2=CC(=O)C(C)(OC(=O)c3cnc4ccccc4n3)C(=O)C2=CN1Cc1ccc(OC)cc1 (configuration not stated)
inactive: [1] | [2] | [4]

CC1(OC(=O)CCc2ccccc2)C(=O)C=C2C=C(c3ccc(C#N)cc3)N(CCc3ccccn3)C=C2C1=O (configuration not stated)
inactive: all assays above
